Experimental data as given in PubChem BioAssay.

assay: small-molecule microarray binders of probe aEGFR, primary screen, biochemical, biotinylated probe, 635/667 nm fluorescence (AID 1097); settings: higher = more signal;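 also: probe is a biotinylated anti-EGFR antibody binding compounds printed on slides; score combines fluorescence near 667 nm and signal to noise of each spot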

| SMILES | composite z-score |
| --- | --- |
| CCOC(=O)C[C@H]1[C@H](OC(=O)Cc2ccc3c(c2)OCO3)[C@@H](NC(=O)c2ccc3ccccc3c2)c2cc(OCCCO)ccc2N1C(=O)Cc1ccc(OC)cc1 | -0.0331 |
| O=C(NCc1ccccc1)c1ccc(Br)cc1[N+](=O)[O-] | -0.0353 |
| CC(C)(C)OC(=O)CC[C@]1(C(=O)N2CCCCC2)N=C(c2ccc(OCCCO)cc2)O[C@H]1c1ccccc1 | -0.084 |
| C=CCNC(=O)[C@@H]1[C@H]2C(=O)O[C@H](c3ccccc3)[C@H](c3ccccc3)N2[C@H](c2ccc(OCCO)cc2)[C@@]12C(=O)N(C(=O)OCCOC)c1ccc(C#CC3(O)CCCCCC3)cc12 | 0.108 |
| CCCC=C(CCC)[C@@H](NS(=O)(=O)c1ccc(C(F)(F)F)cc1)c1ccc(-c2ccccc2)cc1 | -0.013 |
| NC(=O)NCC#Cc1ccc2c(c1)[C@]1(C(=O)N2)[C@H](C(=O)N2CCCCCCC2)[C@H]2C(=O)O[C@H](c3ccccc3)[C@H](c3ccccc3)N2[C@@H]1c1ccccc1OCCO | 1.3 |
| C=C[C@H](OC)[C@@H](OC(=O)Nc1ccc(SC)cc1)c1ccc(O)c(F)c1 | -0.12 |
| CO[C@H]1COC(=O)CC=C[C@H](C)COC(=O)[C@@H](OCc2ccccc2)C=C[C@@H]1C | -0.322 |
| CC(C)C[C@@H]1NC(=O)[C@H]2C[C@@H](C(=O)NCCCCCC[N+](C)(C)C)[C@@H](c3ccc(O)cc3)N2C1=O | -0.149 |
| CO[C@H]1COC(=O)[C@@H](C)NC(=O)CC=C[C@@H](C)[C@H](OC)COC(=O)CC=C[C@@H]1C | -0.299 |
| C=CC[C@@]12N=C(c3ccc(OCCCO)cc3)O[C@@H]1c1ccccc1CN(Cc1ccccc1)C2=O | 0.0122 |
| COc1ccc([Si](C)(C)[C@@H]2[C@@H](CC(=O)N(CCO)Cc3ccccc3)O[C@]3(C(=O)N(Cc4cccc(N5CCC5=O)c4)c4ccccc43)[C@H]2C)cc1 | -0.135 |
| CN(C)CCCC[C@@H]1NC(=O)[C@@H]2C[C@H](C(=O)O)[C@H](c3ccc(O)cc3)N2C1=O | -0.0605 |
| CCOC(=O)C1=CCC(c2cccc3ccccc23)N(S(=O)(=O)c2ccc(C)cc2)C1 (centres undefined) | 0.211 |
| CO[C@@H]1COC(=O)CC=C[C@@H](C)[C@H](OC)COC(=O)CC=C[C@H]1C | -0.158 |
| C=C(COC)/C(=C/C[C@H](OC(C)=O)c1ccc(OCCO)cc1)c1cnc2ccccc2c1 | -0.0039 |
| CO[C@H]1O[C@H](CO)[C@@H](OC(=O)Nc2ccc(Oc3ccccc3)cc2)[C@H](OC(=O)Nc2ccccc2-c2ccccc2)[C@H]1OC(=O)Nc1ccccc1-c1ccccc1 | 0.242 |
| CCC1=C2CN(Cc3ccccc3Br)[C@@H]([C@@H](O)Cc3ccccc3)C2C=CCC1 (some centres undefined) | -0.0981 |
| [N-]=[N+]=NCc1ccccc1C[C@@]1(C(=O)N2CCOCC2)N=C(c2ccc(OCCCO)cc2)O[C@@H]1c1ccccc1N=[N+]=[N-] | 0.318 |
| C=CC(=O)O[C@@H](Cc1ccccc1)[C@H]1C2C=CCCC=C2CN1Cc1cccc(Cl)c1 (some centres undefined) | -0.189 |
| NC(=O)[C@H]1[C@@H]2C(=O)O[C@@H](c3ccccc3)[C@@H](c3ccccc3)N2[C@@H](c2ccc(O)cc2)[C@]12C(=O)Nc1ccc(C#CCCO)cc12 | -0.112 |
| NC(=O)NCC#Cc1ccc2c(c1)[C@]1(C(=O)N2)[C@H](C(N)=O)[C@H]2C(=O)O[C@H](c3ccccc3)[C@H](c3ccccc3)N2[C@@H]1c1ccccc1OCCO | -0.151 |
| C=CC[C@]1(C(N)=O)N=C(c2ccc(OCCCO)cc2)O[C@H]1c1ccccc1CN=[N+]=[N-] | 0.0183 |
| C[N+](C)(C)CCCCNC(=O)[C@@H]1C[C@@H]2C(=O)N3CCC[C@H]3C(=O)N2[C@@H]1c1cccc(OCCO)c1 | 0.0051 |
| O=C1O[C@H](c2ccccc2)[C@H](c2ccccc2)N2[C@H]1[C@@H](C(=O)Nc1nc3ccccc3s1)[C@]1(C(=O)Nc3ccc(C#CC4(O)CCCCCC4)cc31)[C@H]2c1ccc(O)cc1 | -0.0214 |
| COc1ccc(C(O)C2C=CC3C(=O)N(C)C(=O)C3N2N2CCCCC2)cc1OCc1ccccc1 (centres undefined) | 0.0787 |
| CC1=C([C@H](O)CCc2ccccc2)[C@H](CO)[C@@H]2C(=O)N(Cc3ccccc3)C(=O)[C@@H]2C1 | -0.085 |
| C=C[C@H](OC)[C@@H](OC(=O)Nc1ccc(SC)cc1)c1ccc(OC)c(O)c1 | -0.338 |
| CC(C)(C)OC(=O)CC[C@@]1(C(=O)NCc2ccccc2)N=C(c2ccc(OCCCO)cc2)O[C@@H]1c1ccccc1 | 0.045 |
